{
  "source": "PubChem BioAssay (Tox21)",
  "note": "Results filed as inconclusive are left out. The source made the active and inactive calls. Unless noted, calls come from the whole dose curve; as a rule, active = well fitted cell-killing curve with a large enough effect in the repeat runs; inconclusive = weak or mixed curves, or effect the other way; inactive = no such curve, though single readings can be large or run the other way.",
  "data": [
    {"assay": "qHTS assay to identify small molecule agonists of the vitamin D receptor (VDR) signaling pathway - cell viability counter screen (AID 743224); note: nearly all actives have a fitted effect of over 50% in size", "details": "VDR-bla HEK293T viability, CellTiter-Glo luminescence, 16 h; series mostly up to 62.6 µM", "method_in_brief": "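Plated VDR-bla cells (4 h, 37C) received compound, incubated 16 h, then LiveBLAzer substrate 2 h RT; CellTiter-Glo added afterwards, luminescence read at 30 min.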", "values": [
      {"smiles": "NS(=O)(=O)c1ccccc1OC(F)(F)F", "outcome": "inactive"},
      {"smiles": "C[C@@H]1C[C@H]2[C@@H]3C[C@H](F)C4=CC(=O)C=C[C@]4(C)[C@@]3(F)[C@@H](O)C[C@]2(C)[C@@]1(O)C(=O)CO", "outcome": "inactive"},
      {"smiles": "CCOC(=O)CC#N", "outcome": "inactive"},
      {"smiles": "CC(=O)OCC(=O)[C@@]1(O)[C@H](OC(C)=O)C[C@H]2[C@@H]3CCC4=CC(=O)C=C[C@]4(C)[C@@]3(F)[C@@H](O)C[C@@]21C", "outcome": "inactive"},
      {"smiles": "COCCOCCOCCOC", "outcome": "inactive"},
      {"smiles": "C=COCCOCCOC=C", "outcome": "inactive"},
      {"smiles": "BrC/C=C/CBr", "outcome": "inactive"},
      {"smiles": "C[N+](C)(C)CC(O)CCl", "note": "(stereo not given)", "outcome": "inactive"},
      {"smiles": "CCCCCCCCCCCCC", "outcome": "inactive"},
      {"smiles": "CCCCC[Si](OCC)(OCC)OCC", "outcome": "inactive"},
      {"smiles": "C/C=C(\\C)C(=O)OCC/C=C\\CC", "outcome": "inactive"},
      {"smiles": "CNC(=O)NC", "outcome": "inactive"},
      {"smiles": "CC1CCC(C(C)(C)S)C(=O)C1", "note": "(stereo not given)", "outcome": "inactive"},
      {"smiles": "CC(=O)N1CCN(c2ccc(O)cc2)CC1", "outcome": "inactive"},
      {"smiles": "O=S(=O)(O)CCO", "outcome": "inactive"},
      {"smiles": "FC(F)(F)c1ccc(Cl)cc1Cl", "outcome": "inactive"},
      {"smiles": "CCCCCCCCCCCCCC(=O)OC", "outcome": "inactive"},
      {"smiles": "CCCCOC(=O)C(=O)OCCCC", "outcome": "inactive"},
      {"smiles": "Nc1nc(=O)n([C@@H]2O[C@H](CO)[C@@H](O)[C@@H]2F)cc1I", "outcome": "inactive"},
      {"smiles": "C[C@H]1O[C@H](O[C@H]2[C@H](O)[C@@H](O)[C@@H](O[C@H]3[C@H](O)[C@@H](O)[C@H](O)O[C@@H]3CO)O[C@@H]2CO)[C@H](O)[C@@H](O)[C@@H]1N[C@H]1C=C(CO)[C@@H](O)[C@H](O)[C@H]1O", "outcome": "inactive"},
      {"smiles": "CC(=O)Nc1ccc(C)cc1", "outcome": "inactive"},
      {"smiles": "C=CC(C)(O)CC/C=C(\\C)CC", "note": "(stereo not given)", "outcome": "inactive"},
      {"smiles": "O=C(O)c1c(Cl)ccc(Cl)c1Cl", "outcome": "inactive"},
      {"smiles": "CC(C)COC(=O)COc1ccc(Cl)cc1Cl", "outcome": "inactive"},
      {"smiles": "CNC(=O)C(c1ccccc1)c1ccccc1", "outcome": "inactive"},
      {"smiles": "Cc1nc2ccccc2c(=O)o1", "outcome": "inactive"},
      {"smiles": "C=C[C@@H](C)CCC=C(C)C", "outcome": "inactive"},
      {"smiles": "NC(=O)NC(=O)Cc1ccccc1", "outcome": "inactive"},
      {"smiles": "Nc1ccc(S(=O)(=O)NC(=O)c2ccccc2)cc1", "outcome": "inactive"},
      {"smiles": "CC(=O)OCCCc1ccccc1", "outcome": "inactive"},
      {"smiles": "CCCCCCCCCCCCOC(C)=O", "outcome": "inactive"},
      {"smiles": "c1ccccc1", "outcome": "inactive"},
      {"smiles": "Cc1cc(O)c2c(c1)C(=O)c1cccc(O)c1C2=O", "outcome": "inactive"},
      {"smiles": "O=C(O)c1ccccc1C(=O)OCc1ccccc1", "outcome": "inactive"},
      {"smiles": "CN(C)CCOCCN(C)CCO", "outcome": "inactive"},
      {"smiles": "CC(C)(CO)[C@@H](O)C(=O)NCCCO", "outcome": "inactive"}
    ]},
    {"assay": "qHTS assay to identify small molecule antagonists of the vitamin D receptor (VDR) signaling pathway - cell viability counter screen (AID 743225); note: nearly all actives have a fitted effect of over 50% in size", "details": "VDR-bla HEK293T viability, CellTiter-Glo luminescence, 16 h; series mostly up to 61 µM", "method_in_brief": "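Cytotoxicity counter screen read by CellTiter-Glo luminescence (30 min, room temperature) in the same wells as the VDR-bla antagonist readout. HEK 293T VDR-UAS-bla cells had 16 h at 37C with compound and 3 nM (final) 1-alpha,25-dihydroxyvitamin D3, then 2 h with FRET substrate.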", "values": [
      {"smiles": "C[C@@H]1C[C@H]2[C@@H]3C[C@H](F)C4=CC(=O)C=C[C@]4(C)[C@@]3(F)[C@@H](O)C[C@]2(C)[C@@]1(O)C(=O)CO", "outcome": "inactive"},
      {"smiles": "CCOC(=O)CC#N", "outcome": "inactive"},
      {"smiles": "CC(=O)OCC(=O)[C@@]1(O)[C@H](OC(C)=O)C[C@H]2[C@@H]3CCC4=CC(=O)C=C[C@]4(C)[C@@]3(F)[C@@H](O)C[C@@]21C", "outcome": "inactive"},
      {"smiles": "COCCOCCOCCOC", "outcome": "inactive"},
      {"smiles": "C=COCCOCCOC=C", "outcome": "inactive"},
      {"smiles": "BrC/C=C/CBr", "outcome": "inactive"},
      {"smiles": "C[N+](C)(C)CC(O)CCl", "note": "(stereo not given)", "outcome": "inactive"},
      {"smiles": "CCCCCCCCCCCCC", "outcome": "inactive"},
      {"smiles": "C/C=C(\\C)C(=O)OCC/C=C\\CC", "outcome": "inactive"},
      {"smiles": "CC(=O)N1CCN(c2ccc(O)cc2)CC1", "outcome": "inactive"},
      {"smiles": "FC(F)(F)c1ccc(Cl)cc1Cl", "outcome": "inactive"},
      {"smiles": "CCCCCCCCCCCCCC(=O)OC", "outcome": "inactive"},
      {"smiles": "CCCCOC(=O)C(=O)OCCCC", "outcome": "inactive"},
      {"smiles": "Nc1nc(=O)n([C@@H]2O[C@H](CO)[C@@H](O)[C@@H]2F)cc1I", "outcome": "inactive"},
      {"smiles": "C[C@H]1O[C@H](O[C@H]2[C@H](O)[C@@H](O)[C@@H](O[C@H]3[C@H](O)[C@@H](O)[C@H](O)O[C@@H]3CO)O[C@@H]2CO)[C@H](O)[C@@H](O)[C@@H]1N[C@H]1C=C(CO)[C@@H](O)[C@H](O)[C@H]1O", "outcome": "inactive"},
      {"smiles": "C=CC(C)(O)CC/C=C(\\C)CC", "note": "(stereo not given)", "outcome": "inactive"},
      {"smiles": "O=C(O)c1c(Cl)ccc(Cl)c1Cl", "outcome": "inactive"},
      {"smiles": "CC(C)COC(=O)COc1ccc(Cl)cc1Cl", "outcome": "inactive"},
      {"smiles": "CNC(=O)C(c1ccccc1)c1ccccc1", "outcome": "inactive"},
      {"smiles": "NC(=O)NC(=O)Cc1ccccc1", "outcome": "inactive"},
      {"smiles": "Nc1ccc(S(=O)(=O)NC(=O)c2ccccc2)cc1", "outcome": "inactive"},
      {"smiles": "CCCCCCCCCCCCOC(C)=O", "outcome": "inactive"},
      {"smiles": "c1ccccc1", "outcome": "inactive"},
      {"smiles": "NC(=O)NNC(N)=O", "outcome": "inactive"},
      {"smiles": "Cc1cc(O)c2c(c1)C(=O)c1cccc(O)c1C2=O", "outcome": "inactive"},
      {"smiles": "O=C(O)c1ccccc1C(=O)OCc1ccccc1", "outcome": "inactive"},
      {"smiles": "CC(C)(CO)[C@@H](O)C(=O)NCCCO", "outcome": "inactive"}
    ]},
    {"assay": "qHTS assay to identify small molecule agonists of the NFkB signaling pathway (AID 1159509; active = well fitted curve in the direction sought with a large enough effect in the signal ratio in the repeat runs, not every such curve was filed as active; the % refers to the signal ratio)", "details": "NFkB-bla ME-180 cells, beta-lactamase FRET ratio, 5 h; series mostly up to 61 µM", "method_in_brief": "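NFkB-bla ME-180 cells with a beta-lactamase reporter under an NF-kB response element were plated overnight, treated with compounds in DMSO for 5 hr at 37 C, then loaded with FRET substrate for 1.5 hr at room temperature.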", "values": [
      {"smiles": "NS(=O)(=O)c1ccccc1OC(F)(F)F", "outcome": "inactive"},
      {"smiles": "C[C@@H]1C[C@H]2[C@@H]3C[C@H](F)C4=CC(=O)C=C[C@]4(C)[C@@]3(F)[C@@H](O)C[C@]2(C)[C@@]1(O)C(=O)CO", "outcome": "inactive"},
      {"smiles": "CCOC(=O)CC#N", "outcome": "inactive"},
      {"smiles": "CC(=O)OCC(=O)[C@@]1(O)[C@H](OC(C)=O)C[C@H]2[C@@H]3CCC4=CC(=O)C=C[C@]4(C)[C@@]3(F)[C@@H](O)C[C@@]21C", "outcome": "inactive"},
      {"smiles": "COCCOCCOCCOC", "outcome": "inactive"},
      {"smiles": "C=COCCOCCOC=C", "outcome": "inactive"},
      {"smiles": "BrC/C=C/CBr", "outcome": "inactive"},
      {"smiles": "C[N+](C)(C)CC(O)CCl", "note": "(stereo not given)", "outcome": "inactive"},
      {"smiles": "CCCCCCCCCCCCC", "outcome": "inactive"},
      {"smiles": "CCCCC[Si](OCC)(OCC)OCC", "outcome": "inactive"},
      {"smiles": "C/C=C(\\C)C(=O)OCC/C=C\\CC", "outcome": "inactive"},
      {"smiles": "CNC(=O)NC", "outcome": "inactive"},
      {"smiles": "CC1CCC(C(C)(C)S)C(=O)C1", "note": "(stereo not given)", "outcome": "inactive"},
      {"smiles": "CC(=O)N1CCN(c2ccc(O)cc2)CC1", "outcome": "inactive"},
      {"smiles": "O=S(=O)(O)CCO", "outcome": "inactive"},
      {"smiles": "FC(F)(F)c1ccc(Cl)cc1Cl", "outcome": "inactive"},
      {"smiles": "CCCCCCCCCCCCCC(=O)OC", "outcome": "inactive"},
      {"smiles": "CCCCOC(=O)C(=O)OCCCC", "outcome": "inactive"},
      {"smiles": "Nc1nc(=O)n([C@@H]2O[C@H](CO)[C@@H](O)[C@@H]2F)cc1I", "outcome": "inactive"},
      {"smiles": "C[C@H]1O[C@H](O[C@H]2[C@H](O)[C@@H](O)[C@@H](O[C@H]3[C@H](O)[C@@H](O)[C@H](O)O[C@@H]3CO)O[C@@H]2CO)[C@H](O)[C@@H](O)[C@@H]1N[C@H]1C=C(CO)[C@@H](O)[C@H](O)[C@H]1O", "outcome": "inactive"},
      {"smiles": "CC(=O)Nc1ccc(C)cc1", "outcome": "inactive"},
      {"smiles": "C=CC(C)(O)CC/C=C(\\C)CC", "note": "(stereo not given)", "outcome": "inactive"},
      {"smiles": "O=C(O)c1c(Cl)ccc(Cl)c1Cl", "outcome": "inactive"},
      {"smiles": "CC(C)COC(=O)COc1ccc(Cl)cc1Cl", "outcome": "inactive"},
      {"smiles": "CNC(=O)C(c1ccccc1)c1ccccc1", "outcome": "inactive"},
      {"smiles": "Cc1nc2ccccc2c(=O)o1", "outcome": "inactive"},
      {"smiles": "C=C[C@@H](C)CCC=C(C)C", "outcome": "inactive"},
      {"smiles": "NC(=O)NC(=O)Cc1ccccc1", "outcome": "inactive"},
      {"smiles": "Nc1ccc(S(=O)(=O)NC(=O)c2ccccc2)cc1", "outcome": "inactive"},
      {"smiles": "CC(=O)OCCCc1ccccc1", "outcome": "inactive"},
      {"smiles": "CCCCCCCCCCCCOC(C)=O", "outcome": "inactive"},
      {"smiles": "c1ccccc1", "outcome": "inactive"},
      {"smiles": "NC(=O)NNC(N)=O", "outcome": "inactive"},
      {"smiles": "Cc1cc(O)c2c(c1)C(=O)c1cccc(O)c1C2=O", "outcome": "inactive"},
      {"smiles": "O=C(O)c1ccccc1C(=O)OCc1ccccc1", "outcome": "inactive"},
      {"smiles": "CN(C)CCOCCN(C)CCO", "outcome": "inactive"},
      {"smiles": "CC(C)(CO)[C@@H](O)C(=O)NCCCO", "outcome": "inactive"}
    ]}
  ]
}
